# Compounds without any hit were thinned out: in the full panel of roughly 79,000, 15% have a hit. A number with no mark means an inactive call. Activity calls are given as the source filed them. Rule as the data show it: active = growth inhibition above about 70%; inactive = the rest.
# What was measured:
# [1] = NCI Yeast Anticancer Drug Screen. Data for the wt1 strain (AID 149);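 also: 0% = growth of vehicle-treated wt1 cultures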; details: S. cerevisiae wt1 strain (SPY 50644) growth inhibition, hits give high values
# Procedure, shortened: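 Yeast wt1 strain exposed to compounds; growth inhibition measured relative to vehicle-treated controls.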
# [2] = NCI Yeast Anticancer Drug Screen. Data for the rad50EPP+ strain (AID 151);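 also: 0% = growth of vehicle-treated control cultures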; details: S. cerevisiae rad50 mutant strain, hits give high values
# Procedure, shortened: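 Growth inhibition read against vehicle controls in rad50EPP+ yeast, a strain altered in DNA damage repair, after compound exposure.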
# [3] = NCI Yeast Anticancer Drug Screen. Data for the mgt1 strain (AID 153); details: S. cerevisiae mgt1 mutant growth inhibition, hits give high values
# Procedure, shortened: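 mgt1 yeast grown with test compound; read-out is growth inhibition versus vehicle-treated cultures.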
# [4] = NCI Yeast Anticancer Drug Screen. Data for the rad50 strain (AID 155);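 also: 0% = growth of vehicle-only cultures of the same strain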; details: S. cerevisiae rad50 strain growth inhibition, hits give high values
# Procedure, shortened: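 Yeast carrying a defined DNA repair defect were exposed to test compounds, and growth was compared with vehicle-treated controls to give percent inhibition.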
# [5] = NCI Yeast Anticancer Drug Screen. Data for the mec2-1 strain (AID 157); details: S. cerevisiae mec2-1 strain, hits give high values
# Procedure, shortened: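 Yeast mec2-1 mutant treated with compound. Readout: growth inhibition vs vehicle controls.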
# [6] = NCI Yeast Anticancer Drug Screen. Data for the rad14 strain (AID 159);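 also: 0% = growth of vehicle-treated control cultures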; details: S. cerevisiae rad14 strain growth inhibition, hits give high values
# Procedure, shortened: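 Yeast cells carrying a defined DNA-repair defect were exposed to compounds, and growth inhibition was calculated relative to vehicle-treated control cultures.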
# [7] = NCI Yeast Anticancer Drug Screen. Data for the sgs1 mgt1 strain (AID 161);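 also: 0% = growth of cultures given vehicle only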; details: S. cerevisiae sgs1 mgt1 strain, hits give high values
# Procedure, shortened: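 Mutant yeast exposed to compound; growth scored against vehicle-only wells.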
# [8] = NCI Yeast Anticancer Drug Screen. Data for the CLN2oe strain (AID 163);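 also: 0% = growth of vehicle-only control cultures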; details: S. cerevisiae CLN2oe strain, hits give high values
# Procedure, shortened: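 Read-out: yeast growth inhibition, expressed relative to vehicle-only controls. The strain bears an engineered cell-cycle alteration.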
# [9] = NCI Yeast Anticancer Drug Screen. Data for the cln2 rad14 strain (AID 165);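 also: 0% = growth equal to vehicle treated cultures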; details: S. cerevisiae cln2 rad14 strain, hits give high values
# Procedure, shortened: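 cln2 rad14 yeast strain; compound exposure; growth inhibition read vs vehicle controls.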
# [10] = NCI Yeast Anticancer Drug Screen. Data for the bub3 strain (AID 167); details: S. cerevisiae bub3 mutant strain, hits give high values
# Procedure, shortened: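 Compounds were applied to a genetically altered yeast strain carrying a cell-cycle control defect. Growth inhibition was scored against vehicle-treated controls.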
# [11] = NCI Yeast Anticancer Drug Screen. Data for the wt2 strain (AID 169);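 also: 0% = growth of vehicle-treated yeast cultures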; details: S. cerevisiae wt2 strain growth inhibition, hits give high values
# Procedure, shortened: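 Read-out: growth inhibition versus vehicle-treated control cultures after compound exposure of the yeast strain.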
# [12] = NCI Yeast Anticancer Drug Screen. Data for the sgs1 strain (AID 173);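 also: 0% = growth of vehicle-only control cultures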; details: S. cerevisiae sgs1 mutant, hits give high values
# Procedure, shortened: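 Read-out: yeast growth inhibition relative to vehicle controls, following compound exposure of a strain with a defined DNA repair/cell cycle alteration.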
# [13] = NCI Yeast Anticancer Drug Screen. Data for the mlh1 rad18 strain (AID 175); details: S. cerevisiae mlh1 rad18 strain growth inhibition, hits give high values
# Procedure, shortened: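 Yeast w/ defined DNA-repair lesions; compound exposure; growth vs vehicle controls → % inhibition.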
# [14] = NCI Yeast Anticancer Drug Screen. Data for the rad18 strain (AID 177); details: S. cerevisiae rad18 mutant growth inhibition, hits give high values
# Procedure, shortened: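 Readout: growth inhibition vs vehicle controls. Cells: genetically altered yeast strain, DNA repair defect.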
# [15] = NCI Yeast Anticancer Drug Screen. Data for the mlh1 strain (AID 171);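 also: 0% = growth of vehicle-treated control cultures of the same strain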; details: S. cerevisiae mlh1 strain growth inhibition, hits give high values
# Procedure, shortened: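 Read-out: growth inhibition versus vehicle controls. Strain: engineered yeast with a defined DNA repair or cell cycle defect, compound-treated.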
# [16] = at 5.0 µM (retest, dose inferred, filed as 0.5)
# [17] = at 50.0 µM (retest, dose inferred, filed as 5.0)
compound,measurement,setting,value
COc1ccc2c(c1)CCCC(Br)C2=O (stereo unspecified),growth inhibition,[1]; at 1.2 µM,14%
same,growth inhibition,[1]; at 3.7 µM,0%
same,growth inhibition,[1]; at 11.0 µM,17%
same,growth inhibition,[1]; at 33.0 µM,51%
same,growth inhibition,[1]; at 100.0 µM,98% (active)
same,growth inhibition,[2]; at 1.2 µM,5%
same,growth inhibition,[2]; at 3.7 µM,28%
same,growth inhibition,[2]; at 11.0 µM,30%
same,growth inhibition,[2]; at 33.0 µM,67%
same,growth inhibition,[2]; at 100.0 µM,97% (active)
same,growth inhibition,[3]; at 1.2 µM,26%
same,growth inhibition,[3]; at 3.7 µM,23%
same,growth inhibition,[3]; at 11.0 µM,36%
same,growth inhibition,[3]; at 33.0 µM,78% (active)
same,growth inhibition,[3]; at 100.0 µM,98% (active)
same,growth inhibition,[4]; at 1.2 µM,30%
same,growth inhibition,[4]; at 3.7 µM,28%
same,growth inhibition,[4]; [16],11%
same,growth inhibition,[4]; at 11.0 µM,31%
same,growth inhibition,[4]; at 33.0 µM,70% (active)
same,growth inhibition,[4]; [17],48%
same,growth inhibition,[4]; at 50.0 µM,37.4%
same,growth inhibition,[4]; at 100.0 µM,98% (active)
same,growth inhibition,[5]; at 1.2 µM,38%
same,growth inhibition,[5]; at 3.7 µM,41%
same,growth inhibition,[5]; [16],-13%
same,growth inhibition,[5]; at 11.0 µM,54%
same,growth inhibition,[5]; at 33.0 µM,71% (active)
same,growth inhibition,[5]; [17],78% (active)
same,growth inhibition,[5]; at 50.0 µM,86.2% (active)
same,growth inhibition,[5]; at 100.0 µM,97% (active)
same,growth inhibition,[6]; at 1.2 µM,3%
same,growth inhibition,[6]; at 3.7 µM,2%
same,growth inhibition,[6]; at 11.0 µM,14%
same,growth inhibition,[6]; at 33.0 µM,64%
same,growth inhibition,[6]; at 100.0 µM,98% (active)
same,growth inhibition,[7]; [16],17%
same,growth inhibition,[7]; [17],90% (active)
same,growth inhibition,[7]; at 50.0 µM,88.3% (active)
same,growth inhibition,[8]; at 1.2 µM,1%
same,growth inhibition,[8]; at 3.7 µM,11%
same,growth inhibition,[8]; at 11.0 µM,-9%
same,growth inhibition,[8]; at 33.0 µM,45%
same,growth inhibition,[8]; at 100.0 µM,96% (active)
same,growth inhibition,[9]; [16],39%
same,growth inhibition,[9]; [17],59%
same,growth inhibition,[9]; at 50.0 µM,34.3%
same,growth inhibition,[10]; at 1.2 µM,-7%
same,growth inhibition,[10]; at 3.7 µM,-10%
same,growth inhibition,[10]; [16],-12%
same,growth inhibition,[10]; at 11.0 µM,-4%
same,growth inhibition,[10]; at 33.0 µM,50%
same,growth inhibition,[10]; [17],97% (active)
same,growth inhibition,[10]; at 50.0 µM,90.1% (active)
same,growth inhibition,[10]; at 100.0 µM,97% (active)
same,growth inhibition,[11]; at 1.2 µM,-41%
same,growth inhibition,[11]; at 3.7 µM,-53%
same,growth inhibition,[11]; at 11.0 µM,-22%
same,growth inhibition,[11]; at 33.0 µM,60%
same,growth inhibition,[11]; at 100.0 µM,98% (active)
same,growth inhibition,[12]; at 1.2 µM,34%
same,growth inhibition,[12]; at 3.7 µM,43%
same,growth inhibition,[12]; at 11.0 µM,35%
same,growth inhibition,[12]; at 33.0 µM,74% (active)
same,growth inhibition,[12]; at 100.0 µM,99% (active)
same,growth inhibition,[13]; [16],6%
same,growth inhibition,[13]; [17],73% (active)
same,growth inhibition,[13]; at 50.0 µM,92.4% (active)
same,growth inhibition,[14]; at 1.2 µM,32%
same,growth inhibition,[14]; at 3.7 µM,45%
same,growth inhibition,[14]; at 11.0 µM,54%
same,growth inhibition,[14]; at 33.0 µM,87% (active)
same,growth inhibition,[14]; at 100.0 µM,99% (active)
O=C(CCCN1CCC(Nc2ccc(F)cc2)(c2nnnn2C2CCCCC2)CC1)c1ccc(F)cc1,growth inhibition,[1]; at 1.2 µM,-81%
same,growth inhibition,[1]; at 3.7 µM,-5%
same,growth inhibition,[1]; at 11.0 µM,-11%
same,growth inhibition,[1]; at 33.0 µM,-11%
same,growth inhibition,[1]; at 100.0 µM,89% (active)
same,growth inhibition,[2]; at 1.2 µM,0%
same,growth inhibition,[2]; at 3.7 µM,0%
same,growth inhibition,[2]; at 11.0 µM,1%
same,growth inhibition,[2]; at 33.0 µM,4%
same,growth inhibition,[2]; at 100.0 µM,25%
same,growth inhibition,[3]; at 1.2 µM,-2%
same,growth inhibition,[3]; at 3.7 µM,-3%
same,growth inhibition,[3]; at 11.0 µM,-6%
same,growth inhibition,[3]; at 33.0 µM,2%
same,growth inhibition,[3]; at 100.0 µM,98% (active)
same,growth inhibition,[4]; at 1.2 µM,-5%
same,growth inhibition,[4]; at 3.7 µM,-7%
same,growth inhibition,[4]; [16],1%
same,growth inhibition,[4]; at 11.0 µM,-9%
same,growth inhibition,[4]; at 33.0 µM,-5%
same,growth inhibition,[4]; [17],37%
same,growth inhibition,[4]; at 50.0 µM,11.7%
same,growth inhibition,[4]; at 100.0 µM,97% (active)
same,growth inhibition,[5]; at 1.2 µM,-7%
same,growth inhibition,[5]; at 3.7 µM,-8%
same,growth inhibition,[5]; [16],3%
same,growth inhibition,[5]; at 11.0 µM,-17%
same,growth inhibition,[5]; at 33.0 µM,-5%
same,growth inhibition,[5]; [17],12%
same,growth inhibition,[5]; at 50.0 µM,27.1%
same,growth inhibition,[5]; at 100.0 µM,99% (active)
same,growth inhibition,[6]; at 1.2 µM,-5%
same,growth inhibition,[6]; at 3.7 µM,-8%
same,growth inhibition,[6]; at 11.0 µM,-10%
same,growth inhibition,[6]; at 33.0 µM,9%
same,growth inhibition,[6]; at 100.0 µM,85% (active)
same,growth inhibition,[7]; [16],-4%
same,growth inhibition,[7]; [17],31%
same,growth inhibition,[7]; at 50.0 µM,50.3%
same,growth inhibition,[8]; at 1.2 µM,-8%
same,growth inhibition,[8]; at 3.7 µM,-10%
same,growth inhibition,[8]; at 11.0 µM,-7%
same,growth inhibition,[8]; at 33.0 µM,31%
same,growth inhibition,[8]; at 100.0 µM,99% (active)
same,growth inhibition,[9]; [16],65%
same,growth inhibition,[9]; [17],50%
same,growth inhibition,[9]; at 50.0 µM,35.7%
same,growth inhibition,[10]; at 1.2 µM,-2%
same,growth inhibition,[10]; at 3.7 µM,-4%
same,growth inhibition,[10]; [16],-13%
same,growth inhibition,[10]; at 11.0 µM,-6%
same,growth inhibition,[10]; at 33.0 µM,22%
same,growth inhibition,[10]; [17],80% (active)
same,growth inhibition,[10]; at 50.0 µM,32.9%
same,growth inhibition,[10]; at 100.0 µM,99% (active)
same,growth inhibition,[11]; at 1.2 µM,-6%
same,growth inhibition,[11]; at 3.7 µM,-6%
same,growth inhibition,[11]; at 11.0 µM,-9%
same,growth inhibition,[11]; at 33.0 µM,-1%
same,growth inhibition,[11]; at 100.0 µM,99% (active)
same,growth inhibition,[15]; at 1.2 µM,-3%
same,growth inhibition,[15]; at 3.7 µM,-6%
same,growth inhibition,[15]; at 11.0 µM,-8%
same,growth inhibition,[15]; at 33.0 µM,-6%
same,growth inhibition,[15]; at 100.0 µM,98% (active)
same,growth inhibition,[12]; at 1.2 µM,-1%
same,growth inhibition,[12]; at 3.7 µM,-1%
same,growth inhibition,[12]; at 11.0 µM,-4%
same,growth inhibition,[12]; at 33.0 µM,7%
same,growth inhibition,[12]; at 100.0 µM,98% (active)
same,growth inhibition,[13]; [16],-3%
same,growth inhibition,[13]; [17],41%
same,growth inhibition,[13]; at 50.0 µM,77.8% (active)
same,growth inhibition,[14]; at 1.2 µM,3%
same,growth inhibition,[14]; at 3.7 µM,0%
same,growth inhibition,[14]; at 11.0 µM,14%
same,growth inhibition,[14]; at 33.0 µM,17%
same,growth inhibition,[14]; at 100.0 µM,99% (active)
